Source: PubChem BioAssay (NCI)
Compounds without any hit were thinned out: in the full panel of roughly 83,000, 20% have a hit.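 48-hour exposure, single concentration, 96-well plates; percent growth endpoint where 0 means no net growth. Active: below 10.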 Unmarked numbers belong to inactive results. The source made the active and inactive calls.

test system: SF-295 CNS; experiment: NCI-60 one-dose screen, 48 h (100 = growth as untreated, 0 = no growth, -100 = all killed); details: 10 µM

With `CN(C)CCOc1nc2ccccc2c2c1-c1ccc(Cl)cc1C2=O` the growth was -27.9% (active).
With `O=C1OCC2=C1C(c1cccc(Cl)c1)c1cc3c(cc1N2CCO)CCC3` (stereo not drawn) the growth was -18.8% (active).
With `O=C(Nc1cccc(-n2cc(-c3ccncc3)c(-c3ccc(O)c(Cl)c3)n2)c1)c1ccc(N2CCOCC2)c(C(F)(F)F)c1` the growth was -39.7% (active).
`COc1ccccc1CNCCCN1C(=O)c2ccc3c4c(ccc(c24)C1=O)C(=O)N(CCCN)C3=O` was tested, and the growth was -2.42% (active).
With `O=C(C[P+](c1ccccc1)(c1ccccc1)c1ccccc1)C[P+](c1ccccc1)(c1ccccc1)c1ccccc1` the growth was -72.4% (active).

In order of rising growth:
1. COc1cc(/C=C2\CCCC3=C2N=C2SC=NN2C3c2cc(OC)c(OC)c(OC)c2)cc(OC)c1OC (stereo not drawn)  21.4%
2. O=S(=O)(NCCCNc1nccc(-c2c(-c3ccc(F)cc3)nc3sccn23)n1)c1ccc(F)cc1  25.4%
3. COc1cc(-c2cc(/C=C3\C(=O)Nc4cc(Cl)ccc43)[nH]n2)cc(OC)c1OC  32.6%
4. COc1cc(Cl)cc(-c2nn(-c3cccc(NC(=O)c4ccc(Cl)c(Cl)c4)c3)cc2-c2ccncc2)c1  36.1%
5. Oc1[nH]c2ccc(Cl)cc2c1/C=c1/ccc2c(c1)N=C(c1cc(F)cc(F)c1)N=2  46.7%
6. O=C1/C(=C/c2ccc(Cl)cc2)SC(=Nc2ccc(Cl)cc2)N1Cc1nc2ccccc2[nH]1  68.2%
7. CN(C)C(=S)N/N=C\C=N/NC(=S)N(C)C  68.8%
8. CCN1CCCC1CNC(=O)c1ncc(-c2ccc(C(F)(F)F)cc2)c(NC2CCCCCC2)n1 (stereo not drawn)  69.3%
9. c1ccc([I+]c2ccccc2)cc1  81%
10. N=C(N)c1ccc(-c2ccc(-c3ccccc3)o2)nc1  81%
11. CCCC(F)C(=O)O (stereo not drawn)  83.5%
12. COc1ccc(/C=C2/CN(C(=O)c3ccc(C)cc3)C/C(=C\c3ccc(OC)cc3)C2=O)cc1  85.2%
13. CCOC(=O)C(CSC(c1ccccc1)(c1ccccc1)c1ccccc1)NC(=O)C(CSC(c1ccccc1)(c1ccccc1)c1ccccc1)NC(c1ccccc1)(c1ccccc1)c1ccccc1 (stereo not drawn)  86.7%
14. O=c1c2ccccc2nc(SCCN2CCCCC2)n1CCc1ccccc1  87.5%
15. N=c1c2c(-c3ccccc3)c(-c3ccccc3)n(Cc3ccccc3)c2ncn1CCCO  88.3%
16. Cc1ccc(NC(=O)CSc2nc3ccccc3c(=O)n2CCc2ccccc2)c(C(=O)O)c1  91.8%
17. COc1cc2cc3c(nc2cc1OC)CCN3Cc1ccc(NC(=O)c2ccc(Cl)c(C(F)(F)F)c2)cc1  92.8%
18. COc1ccc(C2=Nc3c(C)nn(-c4ccccc4)c3NC(c3ccc(Oc4ccnc5cc(Cl)ccc45)c(OC)c3)C2)cc1 (stereo not drawn)  93.1%
19. CCn1cc(C(=O)O)c(=O)c2cnc(N3CCCC3)nc21  94.7%
20. S=c1[nH]ccn1-c1c(Cl)cccc1Cl  99.1%
21. O=C(/C=C/c1cc2ccccc2[nH]c1=O)c1ccc2c(c1)OCO2  100%
22. CSc1nn(-c2ccccc2)c2ncnc(Oc3ccccc3)c12  101%
23. COc1ccccc1/C=C/C(=O)c1ccccc1  101%
24. COC(=O)c1ccc(=O)oc1  102%
25. O=C(CCCCC(=O)Nc1ccc2c(c1)/C(=C/c1ccc[nH]1)C(=O)N2)NO  102%
26. CN(Cc1ccccc1)Cc1ccc([N+](=O)[O-])cc1I  104%
27. O=C(Nc1ccc(Cl)cc1)N1NC(c2ccc(Cl)cc2)C=C1c1ccccc1 (stereo not drawn)  105%
28. COc1ccc(/C=C/C(=O)Nc2ccc(-c3nc4ccc(OC)cc4s3)cc2)cc1  106%
29. NC(=O)SCC(=O)Nc1ccc(S(N)(=O)=O)cc1  107%
30. CCCCCCCCCCCCCCCC(=O)OC1[C@@H](OC(=O)CCCCCCCCCCCCCCC)[C@@H](C(=O)N[C@@H](CCCCN)C(=O)OC)O[C@H]1n1cnc2c(=O)[nH]c(NC(=O)C(C)C)nc21 (stereo partly drawn)  108%
31. O=C(N/N=C\c1cc(Cl)ccc1[N+](=O)[O-])c1ccco1  108%
32. COc1cc(C(=C2O[C@@H]([C@H]3COC(C)(C)O3)[C@H]3OC(C)(C)O[C@@H]23)c2cc(OC)c(OC)c(OC)c2)cc(OC)c1OC  110%
33. Cc1ccc(N=Nc2c(N)nc(N)[nH]c2=O)cc1C  112%
34. COc1ccc(N2C(=O)C3c4[nH]c5ccc(OCc6ccccc6)cc5c4C4CCC(C(C)C)CC4C3C2=O)cc1 (stereo not drawn)  114%

test system: SF-539 CNS; experiment: as above; details: 10 µM

In the case of `CN(C)CCOc1nc2ccccc2c2c1-c1ccc(Cl)cc1C2=O`, the growth is reported as -1.7% (active).
For `O=C1OCC2=C1C(c1cccc(Cl)c1)c1cc3c(cc1N2CCO)CCC3` (stereo not drawn), the growth was -5.32% (active).
With `O=C(Nc1cccc(-n2cc(-c3ccncc3)c(-c3ccc(O)c(Cl)c3)n2)c1)c1ccc(N2CCOCC2)c(C(F)(F)F)c1` the growth was -28% (active).
For `COc1ccccc1CNCCCN1C(=O)c2ccc3c4c(ccc(c24)C1=O)C(=O)N(CCCN)C3=O`, the growth was -87.3% (active).
`O=C(C[P+](c1ccccc1)(c1ccccc1)c1ccccc1)C[P+](c1ccccc1)(c1ccccc1)c1ccccc1` was tested, and the growth was -98.2% (active).
For `COc1cc(/C=C2\CCCC3=C2N=C2SC=NN2C3c2cc(OC)c(OC)c(OC)c2)cc(OC)c1OC` (stereo not drawn), the growth was 5.9% (active).

In order of falling growth:
1. COc1ccc(N2C(=O)C3c4[nH]c5ccc(OCc6ccccc6)cc5c4C4CCC(C(C)C)CC4C3C2=O)cc1 (stereo not drawn)  118%
2. CCOC(=O)C(CSC(c1ccccc1)(c1ccccc1)c1ccccc1)NC(=O)C(CSC(c1ccccc1)(c1ccccc1)c1ccccc1)NC(c1ccccc1)(c1ccccc1)c1ccccc1 (stereo not drawn)  112%
3. O=C(Nc1ccc(Cl)cc1)N1NC(c2ccc(Cl)cc2)C=C1c1ccccc1 (stereo not drawn)  112%
4. COc1cc(C(=C2O[C@@H]([C@H]3COC(C)(C)O3)[C@H]3OC(C)(C)O[C@@H]23)c2cc(OC)c(OC)c(OC)c2)cc(OC)c1OC  111%
5. Cc1ccc(NC(=O)CSc2nc3ccccc3c(=O)n2CCc2ccccc2)c(C(=O)O)c1  104%
6. CCCCCCCCCCCCCCCC(=O)OC1[C@@H](OC(=O)CCCCCCCCCCCCCCC)[C@@H](C(=O)N[C@@H](CCCCN)C(=O)OC)O[C@H]1n1cnc2c(=O)[nH]c(NC(=O)C(C)C)nc21 (stereo partly drawn)  103%
7. COc1ccc(/C=C/C(=O)Nc2ccc(-c3nc4ccc(OC)cc4s3)cc2)cc1  102%
8. Cc1ccc(N=Nc2c(N)nc(N)[nH]c2=O)cc1C  102%
9. COc1ccc(/C=C2/CN(C(=O)c3ccc(C)cc3)C/C(=C\c3ccc(OC)cc3)C2=O)cc1  102%
10. CCCC(F)C(=O)O (stereo not drawn)  102%
11. O=C1/C(=C/c2ccc(Cl)cc2)SC(=Nc2ccc(Cl)cc2)N1Cc1nc2ccccc2[nH]1  101%
12. CCn1cc(C(=O)O)c(=O)c2cnc(N3CCCC3)nc21  100%
13. NC(=O)SCC(=O)Nc1ccc(S(N)(=O)=O)cc1  100%
14. CN(Cc1ccccc1)Cc1ccc([N+](=O)[O-])cc1I  100%
15. CSc1nn(-c2ccccc2)c2ncnc(Oc3ccccc3)c12  98%
16. COC(=O)c1ccc(=O)oc1  95.8%
17. CCN1CCCC1CNC(=O)c1ncc(-c2ccc(C(F)(F)F)cc2)c(NC2CCCCCC2)n1 (stereo not drawn)  94.7%
18. S=c1[nH]ccn1-c1c(Cl)cccc1Cl  94.4%
19. O=C(N/N=C\c1cc(Cl)ccc1[N+](=O)[O-])c1ccco1  92.4%
20. COc1ccc(C2=Nc3c(C)nn(-c4ccccc4)c3NC(c3ccc(Oc4ccnc5cc(Cl)ccc45)c(OC)c3)C2)cc1 (stereo not drawn)  92.2%
21. COc1ccccc1/C=C/C(=O)c1ccccc1  92%
22. N=C(N)c1ccc(-c2ccc(-c3ccccc3)o2)nc1  92%
23. O=c1c2ccccc2nc(SCCN2CCCCC2)n1CCc1ccccc1  90.2%
24. O=C(/C=C/c1cc2ccccc2[nH]c1=O)c1ccc2c(c1)OCO2  88.2%
25. CN(C)C(=S)N/N=C\C=N/NC(=S)N(C)C  84.6%
26. Oc1[nH]c2ccc(Cl)cc2c1/C=c1/ccc2c(c1)N=C(c1cc(F)cc(F)c1)N=2  83.3%
27. COc1cc2cc3c(nc2cc1OC)CCN3Cc1ccc(NC(=O)c2ccc(Cl)c(C(F)(F)F)c2)cc1  81.1%
28. O=C(CCCCC(=O)Nc1ccc2c(c1)/C(=C/c1ccc[nH]1)C(=O)N2)NO  81.1%
29. O=S(=O)(NCCCNc1nccc(-c2c(-c3ccc(F)cc3)nc3sccn23)n1)c1ccc(F)cc1  78.1%
30. COc1cc(Cl)cc(-c2nn(-c3cccc(NC(=O)c4ccc(Cl)c(Cl)c4)c3)cc2-c2ccncc2)c1  74.5%
31. c1ccc([I+]c2ccccc2)cc1  68.9%
32. N=c1c2c(-c3ccccc3)c(-c3ccccc3)n(Cc3ccccc3)c2ncn1CCCO  54.1%
33. COc1cc(-c2cc(/C=C3\C(=O)Nc4cc(Cl)ccc43)[nH]n2)cc(OC)c1OC  48.9%
